Rows were chosen to be rich in hits. Some 21% of all compounds tested hit in one or more screens of this group.
Pf growth 96h = Primary qHTS for delayed death inhibitors of the malarial parasite plastid, 96 hour incubation. AID 504834, 2011. Potency, µM (series often up to 28.7 µM), for inactives: top-dose activity change, negative = inhibition, actives largely listed as inhibitors. 320,000 tested, 6.9% active. P. falciparum luciferase reporter growth, 96 h; also: potency is read from the fitted curve at half-maximal effect; % is scaled to controls: 0 for no effect and ±100 for the full control effect
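Readout is luminescence from an integrated firefly luciferase in P. falciparum. Red cells, 2% hematocrit and 0.05% parasitemia final, were cultured with compound through two parasite generations (96 hours) at 37 C, 5% CO2.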
HCMV antiviral = qHTS Assay for inhibitors of the human cytomegalovirus (HCMV) | HFF cells, HCMV-luciferase reporter, 72 h; hits give low values | activity change, negative = inhibition, % at 57.5 µM | 410,000 tested, 4.5% active | AID 1259415, 2018; in the data active = activity change below about -60%; inconclusive = no clear call, values can overlap the other calls; inactive = above about -39%; also: % is scaled to controls: 0 for no effect and ±100 for the full control effect
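Steps: HFFs plated, 16 h 37C; compounds added; HCMV-luciferase added to MOI 1 PFU/cell; 72 h 37C; OneGlo reagent, 5 min room temperature; luminescence read, normalized to controls.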
HCV inhibitor = qHTS Assay for Inhibitors of Hepatitis C Virus (HCV) | Huh7.5.1 HCVcc-Cre infection, luciferase reporter, 44 h | Potency, µM (doses to about 41.8 µM), without a hit: at the top dose activity change, negative = inhibition, actives largely listed as inhibitors | 340,000 tested, 3.4% active; also: potency is read from the fitted curve at half-maximal effect; % is scaled to controls: 0 for no effect and ±100 for the full control effect
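Reporter virus HCVcc-Cre (~0.5 moi) infects cells exposed to compound; seeding density 1,000 cells/well with 4 h settling beforehand. Luminescence, 15 sec read, taken 44 h post-infection following a 15 min RT substrate incubation.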
Shiga toxin inh = A qHTS for Small Molecule Inhibitors of Shiga Toxin; Vero cells, Shiga toxin protein synthesis inhibition reporter; inhibition, % at 38.7 µM; 290,000 tested, 9.2% active; AID 2315, 2010; in the data active = inhibition mostly above about 28%, no sharp cut-off; inactive = mostly below about 43%; also: 0% is about no effect
Pf growth 48h = Primary qHTS for delayed death inhibitors of the malarial parasite plastid, 48 hour incubation; P. falciparum luciferase growth in erythrocytes, 48 h; Potency, µM (highest dose often 28.7 µM), without a hit: top-dose activity change, negative = inhibition, hits mostly inhibitors; 310,000 tested, 5.9% active; also: potency is read from the fitted curve at half-maximal effect; % is scaled to controls: 0 for no effect and ±100 for the full control effect
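Luminescence readout; reporter = integrated firefly luciferase in P. falciparum. RBC culture at 2% hematocrit, 0.1% parasitemia final, 37 C/5% CO2; decreased signal taken as growth inhibition.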
CHX counter = Cycloheximide Counterscreen for Small Molecule Inhibitors of Shiga Toxin. cell reporter, cycloheximide protein synthesis inhibition counterscreen. max response, %. 300,000 tested, 12% active; in the data active = max response mostly above about 13%, no sharp cut-off; inactive = mostly below about 14%; also: read at 38.3 µM for the half of the compounds with a filed dose; 0% is about no effect
Active calls of the source: *; u = inconclusive; x = not tested or not shown; + = active, no number; ! = not active in a repeat; [ ] = remark or other dose. Unless noted, calls follow the shape of the dose curve; as a rule, active = well fitted inhibition curve with a large enough effect; inconclusive = small, poorly fitted or top-dose-only effect, or another doubt; inactive = no such curve, though single readings can be large or run the other way.

SMILES	Pf growth 96h	HCMV antiviral	HCV inhibitor	Shiga toxin inh	Pf growth 48h	CHX counter
COc1ccc(C(c2c(NC(=O)c3ccco3)sc(C)c2C)N2CCOCC2)cc1 (stereo unspecified)	10%	-30	u	x	u	x
CCN(CC)S(=O)(=O)c1ccc(OC)c(NC(=O)CC2CCCC2)c1	u	-18	9%	-7	u	-1
NCCCC(=O)N1c2ccccc2Sc2ccc(Cl)cc21	7%	23	5µM*	-6	u	-1
Cc1c(C(=O)NC(=S)Nc2ccccc2N2CCCC2)cccc1[N+](=O)[O-]	u	-29	3.5µM*	-13	15µM*	1
COc1ccc2[nH]c(=O)c(CNc3ccccc3OC)cc2c1	-3%	11	15%	5	-19%	11
Cn1c(=O)c(NC2CCCCC2)c2c3c(cccc31)C(=O)c1ccccc1-2	0%	5	u	-4	13µM*	-1
O=C(Nc1ccccc1C(=O)O)c1cccc(F)c1	x	37	15%	x	x	x
O=C(/C=C/c1ccc2c(c1)OCO2)Nc1nncs1	73%	77	0%	45*	231%	30*
NS(=O)(=O)c1ccc(NC(=O)Nc2ccc(S(N)(=O)=O)cc2)cc1	14%	50	8%	1	5%	-1
Cc1[nH]n(-c2ccc([N+](=O)[O-])cc2)c(=O)c1C=NCCc1c(C)[nH]c2ccccc12	32%	-10	-3%	-12	u	-1
CC1=NN(c2ccccc2)C(=O)C1N=Nc1ccc(C)cc1 (stereo unspecified)	10µM*	x	x	25	24%	17
CC1=C(C(=O)OCC2CCCO2)C(c2ccc(C)cc2)C2=C(CCCC2=O)N1 (stereo unspecified)	u	-27	19%	-5	2%	3
Cc1ccc(Nc2nc(-c3ccc(S(=O)(=O)N4CCCC4)cc3)cs2)cc1C	1.7µM*	x	4µM*	23	1.9µM*	-2
COc1cccc(-c2nnc(SC(C(=O)c3c[nH]c4ccccc34)c3ccccc3)n2C)c1 (stereo unspecified)	13µM*	-28	u	-9	13µM*	-1
CC1=NN(C(=O)CSCc2ccccc2)C(O)(c2ccc(F)cc2)C1 (stereo unspecified)	1%	17	33%	-3	-8%	-2
CC(C)c1nnc(NC(=O)CCc2ccccc2)s1	0%	1	12%	28	22%	19*
O=C(OCC(=O)N1CCc2ccccc21)c1ccccc1F	-9%	-39	4%	113*	121%	45*
O=C(CCc1ccccc1)Nc1cccnc1	49%	-9	10%	104*	-2%[0.00184 µM]	13*
OC1(c2ccc(F)cc2)CCNC1 (stereo unspecified)	32%	-66*	6%	-16	14%	-4
COc1ccc(OC)c(CNC(=O)C2CCN(S(=O)(=O)N3CCC(C)CC3)CC2)c1	12µM*	-23	-15%	3	1%	-1
COc1ccc(C(=O)NCc2ccccc2)cc1S(=O)(=O)N1CCCc2ccccc21	x	-27	11µM*	23	u	6
CC(C)Sc1cc(N2CCOCC2)nc(-c2ccccc2)n1	u	u	13µM*	-9	u	-3
Cc1ccc(NC(=O)c2c(NC(=O)C(F)(F)F)sc3c2CCCCC3)cc1	x	-100*	x	x	x	x
COc1cc(/C=N/NC(=O)c2cccc([N+](=O)[O-])c2)ccc1OC(=O)c1ccco1	27%	-8	5%	40*	-10%	7
CCOc1cc(/C=N/n2cnnc2)ccc1OC(=O)c1cccc([N+](=O)[O-])c1	3.3µM*	-8	13%	-20	22%	-3
SMILES	Pf growth 96h	HCMV antiviral	HCV inhibitor	Shiga toxin inh	Pf growth 48h	CHX counter
CC(C)N(C(=O)CSc1nnc(C2CC2)n1C1CC1)c1ccccc1	-4%	-13	2%	x	0%	x
CCCc1cc(=O)oc2c3c(cc(OCC(=O)NCc4ccccn4)c12)OC(C)(C)CC3	15µM*	u	10µM*	1	12µM*	-1
CN(C)/[N+]([O-])=N/Oc1cc(ON=[N+]([O-])N2CCN(c3ncccn3)CC2)c([N+](=O)[O-])cc1[N+](=O)[O-]	x	x	x	-3	x	9
COc1ccc(S(=O)(=O)N(C)c2ccc(C(=O)N3CCOCC3)cc2)cc1OC	-4%	-2	8%	3	3%	7
O=C(Cc1cccs1)Nc1nc(-c2ccccc2)cs1	19%	-37	u	29	x	10
CCOc1ccc2nc(N(CCN(C)C)C(=O)c3cc4ccccc4cc3OC)sc2c1	u	x	-28%	10	u	1
COc1ccc(-n2nnnc2SCC(=O)Nc2cc(OC)c([N+](=O)[O-])cc2C)cc1	2.9µM*	-21	u	-5	u	-1
CCOC(=O)c1scc(-c2ccccc2)c1S(=O)(=O)N1CCN(c2ccccc2OC)CC1	x	-19	x	x	x	x
COc1cccc2c1Oc1ncccc1N(c1ccc(C(=O)NCc3cccc(C)c3)s1)C2	x	-25	x	x	x	x
Cc1ccc(N2CCN(S(=O)(=O)c3c(C)nc4sccn4c3=O)CC2C)cc1 (stereo unspecified)	x	1	x	x	x	x
COc1ccc(S(=O)(=O)CCC(=O)NCCc2cccc(C)c2)cc1	u	58	10%	-9	x	-5
O=C(N/N=C/c1ccc(Cl)c([N+](=O)[O-])c1)c1cnccn1	5%	-13	1%	25	-2%	1
N#Cc1ccccc1NC(=O)CSC1=Nc2ccccc2C2CC=NN12 (stereo unspecified)	5%	-60*	-12%	-13	-21%	-3
Cc1ccc(N=Cc2cc3c(cc2[N+](=O)[O-])OCO3)cc1[N+](=O)[O-]	x	-28	11%	x	x	x
COc1ccc(CNC(=O)CN(C(=O)c2csnn2)c2ccc(F)cc2)cc1	-2%	66	13%	-1	-10%	-1
C[C@H](c1ccccc1)N1C[C@H](COCc2ccccc2)Oc2cc(N3CCC[C@H]3CO)ccc2S1(=O)=O	x	-64*	x	x	x	x
COc1ccc(CN2CCCC(C(=O)c3ccc(Cl)cc3)C2)cc1Cn1cccn1 (stereo unspecified)	u	-9	10µM*	-5	u	7
N#CC(C#N)=Cc1ccc(O)cc1	x	x	x	+!	x	20
COc1cccc(C(=O)C2CCCN(Cc3ccc(OC)c(Cn4cncn4)c3)C2)c1 (stereo unspecified)	u	0	u	20	u	-3
CCN(CC)c1ccc(C(=O)OCC(=O)Nc2ccccc2-c2ccccc2)cc1	10µM*	-12	8.9µM*	7	u	-1
CCS(=O)(=O)N1CCN(c2cnn(-c3ccccc3)c(=O)c2Cl)CC1	-6%	-10	-1%	4	19%	-3

Compound activity: PubChem BioAssay, National Center for Advancing Translational Sciences (NCATS)
